Each structure is given as a SMILES string. The source made the active and inactive calls. The calls were made as follows: active = hit-call score of the fitted dose curve at least 0.9, where 1 is the maximum; inactive = score below 0.9.

What is called AC50 is the concentration giving half of the maximal activity seen.

The assay in a line: APR_HepG2_MitoMembPot_1hr: Apredica 1-hour HepG2 Assay for Mitochondrial Membrane Potential (AID 2282675). The following applies: imaging, actives raise or lower the signal. The method, then: APR_HepG2_1hr is a cell-based, multiplexed-readout assay that uses HepG2, a human liver cell line, with measurements taken at 1 hour after chemical dosing in a 384-well plate.APR_HepG2_MitoMembPot_1hr is one of 10 assay component(s) measured or calculated from the APR_HepG2_1hr assay. It is designed to make measurements of dye binding, a form of membrane potential reporter, as detected with fluorescence intensity signals by HCS Fluorescent Imaging technology.Data from the assay component APR_HepG2_MitoMembPot_1hr was analyzed into 1 assay endpoint. This assay endpoint, APR_HepG2_MitoMembPot_1hr, was analyzed with bidirectional fitting relative to DMSO as the negative control and baseline of activity. Using a type of membrane potential reporter, gain or loss-of-signal activity can be used to understand changes in the signaling. Furthermore, this assay endpoint can be referred to as a primary readout, because this assay has produced multiple assay endpoints where this one serves a signaling function. To generalize the intended target to other relatable targets, this assay endpoint is annotated to the cell morphology intended target family, where the subfamily is organelle conformation.
Cells were treated with dimethyl sulfoxide (DMSO) as a solvent control at a final concentration of 0.5% v/v or with compounds in DMSO with a resulting final DMSO concentration of 0.5% v/v. Compound treatment was done at concentrations of 0.39, 0.78, 1.56, 3.12, 6.24, 12.5, 25, 50, 100, and 200 uM in duplicate on each plate. Cells were treated with compounds for 1, 24, or 72 hr. Carbonyl […] m-chloro-phenylhydrazone (CCCP) and taxol were used as positive controls for mitochondrial function and cytoskeletal stability, respectively; DMSO served as the negative control for this experiment. Cells were fixed by the direct addition of 50 uL formaldehyde in Hank's Balanced Salt Solution (HBSS) to a final concentration of 3.7%. After incubation in the fixation medium for 30 min at room temperature (293-298 K), cells were rinsed twice with HBSS and treated with cell permeabilization buffer (16 uL of 0.5% Triton X-100) for 10 min at room temperature (293-298 K) before labeling. For mitochondrial membrane potential and mitochondrial measurements, pre-fixed cells were incubated with 50 uL of MitoTracker Red CMXRos (Invitrogen) at a concentration of 250 nM for 30 min before fixation. In the remaining cases, post-fixed cells were labeled by incubation with a multiplexed mixture of primary antibodies in HBSS for 60 min at room temperature (293-298 K) to detect immunoreactivity of c-Jun (1:500), phospho-histone H3 (1:100), phospho-histone H2A.x (1:200), p53 (1:400), alpha-tubulin (1:200) and Hoechst 33342 (2 ug/mL). Cells were labeled for multiplexed imaging on two separate plates: a) Hoechst 33342, MitoTracker Red, phospho-histone H3, and alpha-tubulin, and b) Hoechst 33342, phospho-histone H2A.x, and c-Jun. A final rinse with HBSS (50 uL) was performed before analysis. The primary and secondary antibodies for the proteins were phospho-histone H3 (rabbit anti-phospho-histone H3 and FITC-donkey anti-rabbit IgG), phospho-histone H2A.x (mouse anti-phospho-histone H2A.x and FITC-donkey anti-mouse IgG), c-Jun (rabbit anti-phospho-c-Jun and Cy3-donkey anti-rabbit IgG), p53 (sheep anti-p53 and Cy5-donkey anti-sheep IgG), alpha-tubulin (mouse anti-alpha-tubulin and Cy5-donkey anti-mouse IgG). These antibodies are available as the CellCiphr HepG2 assay kit (Millipore).Digital images of each well were captured using a Cellomics ArrayScan VTI (Thermo Scientific Cellomics) (0.8 NA objective, 0.63x optical coupler, and XF-93 filter set) at 20x magnification. The images were acquired using the autofocus feature of the ArrayScan instrument, which entails the following steps. First, the camera focuses on channel 1 (Hoechst 33342), where nuclei are identified. Second, a Z offset of 1 um is used for capturing mitochondria (MitoTracker Red). […]
Regarding `Oc1ccc(C(c2ccc(O)cc2)C(Cl)(Cl)Cl)cc1`, the half-maximal activity concentration (AC50) was 87 µM (active).

For the compound `COC(=O)c1ccc(CNS(C)(=O)=O)cc1S(=O)(=O)NC(=O)Nc1nc(OC)cc(OC)n1`, the compound was called inactive.

Take `COC(=O)c1ccc(I)cc1S(=O)(=O)NC(=O)Nc1nc(C)nc(OC)n1`: the result was inactive.

As to `COc1c(Cl)ccc(Cl)c1C(=O)O`, the compound was classed as inactive.

Take `CCOC(=O)C(C)Oc1ccc(Oc2cnc3cc(Cl)ccc3n2)cc1` (stereo not given): the call was inactive.

As for `S=C([S-])NCCNC(=S)[S-].[Mn+2]`, the compound was classed as inactive.

Consider `CCCCOCCOCCOCc1cc2c(cc1CCC)OCO2`, for which the call was inactive.

With `COC(=O)CSc1cc(N=c2sc(=O)n3n2CCCC3)c(F)cc1Cl`, the compound was classed as inactive.

In the case of `CCCCCOC(=O)COc1cc(N2C(=O)C3=C(CCCC3)C2=O)c(F)cc1Cl`, the call was inactive.

For the compound `COc1nc(C)nc(NC(=O)NS(=O)(=O)c2ccccc2OCCCl)n1`, the result was inactive.

On to `CCN(CC)C(=O)c1cccc(C)c1`, for which the call was inactive.

Turning to `CC(C)(c1ccc(O)cc1)c1ccc(O)cc1`, the outcome was inactive.

With `CCOC(=O)C(C)Oc1ccc(Oc2nc3ccc(Cl)cc3o2)cc1` (stereo not given), the call was inactive.

For the compound `CCSC(=O)N(CC(C)C)CC(C)C`, the call was inactive.

`N#CSCSc1nc2ccccc2s1`: the compound was classed as inactive.

On to `OB(O)O`, for which the call was inactive.

Consider `CCC(O)=C1C(=O)CC(C(=O)O)CC1=O` (stereo not given), for which the outcome was inactive.

`CC1(C)C(C=C(Cl)Cl)C1C(=O)OCc1cccc(Oc2ccccc2)c1` (stereo not given): the call was inactive.

Regarding `CCCCC(CC)COC(=O)c1ccccc1C(=O)O` (stereo not given), the outcome was inactive.

Take `CC(C)(C)[C@@H](O)[C@@H](Cc1ccc(Cl)cc1)n1cncn1`: the call was inactive.

`CCCOC(=O)NCCCN(C)C`: the compound was classed as inactive.

On to `CCOC(=O)COc1cc(-n2ncc(C(F)(F)F)c(C)c2=O)c(F)cc1Cl`, for which the compound was classed as inactive.

Take `CCNc1nc(N)nc(Cl)n1`: the call was inactive.

As for `COC(=O)c1c(Cl)nn(C)c1S(=O)(=O)NC(=O)Nc1nc(OC)cc(OC)n1`, the compound was classed as inactive.

As for `S=C(S)NCCNC(=S)S.[Mn+2].[S-]C([S-])=NCCN=C([S-])[S-].[Zn+2]`, the compound was called inactive.

As to `CCN(Cc1c(F)cccc1Cl)c1c([N+](=O)[O-])cc(C(F)(F)F)cc1[N+](=O)[O-]`, the result was inactive.

As for `CCCOC(=O)c1ccc(C(=O)OCCC)nc1`, the result was inactive.

As for `CCCCCCC(C)OC(=O)COc1nc(F)c(Cl)c(N)c1Cl` (stereo not given), the compound was classed as inactive.

Consider `CN(C)C(=O)Nc1ccc(Cl)c(Cl)c1`, for which the compound was called inactive.

For the compound `CCCCOC(=O)C(C)Oc1ccc(Oc2ccc(C(F)(F)F)cn2)cc1` (stereo not given), the call was inactive.

Turning to `O=C(Nc1ccc([N+](=O)[O-])cc1Cl)c1cc(Cl)ccc1O`, the AC50 is 1.94 µM (active).

For `Cc1nn(C)c(Oc2ccccc2)c1C=NOCc1ccc(C(=O)OC(C)(C)C)cc1`, the call was inactive.

Regarding `O=C(O)C1(C(=O)Nc2ccc(Cl)cc2Cl)CC1`, the compound was called inactive.

Take `COCCO`: the compound was classed as inactive.

Regarding `CCCN(CCC)C(=O)SCC`, the compound was called inactive.

Turning to `COC(=O)c1ccccc1C(=O)O`, the outcome was inactive.

For the compound `c1ccc(Nc2ccccc2)cc1`, the compound was classed as inactive.

As to `COC(=O)c1cccc(C)c1S(=O)(=O)NC(=O)Nc1nc(OCC(F)(F)F)nc(N(C)C)n1`, the compound was classed as inactive.

For the compound `CCOC(=O)[C@H](C)Oc1ccc(Oc2nc3ccc(Cl)cc3o2)cc1`, the compound was called inactive.

Consider `COC(=O)c1ccccc1S(=O)(=O)NC(=O)Nc1nc(OC(F)F)cc(OC(F)F)n1`, for which the result was inactive.

For the origin of these results see PubChem BioAssay (EPA / NIEHS).
